The panel holds about 83,000 compounds, 20% with a hit somewhere; the sample as a whole holds those more often.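 How to read the values: 0–100, growth inhibition (40 = 60% inhibited); 0, no net growth; -100 to 0, cell death (-40 = 40% of starting cells died; -100 = all dead).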 The source made the active and inactive calls. How the source made its calls: active means growth percent below 10; inactive means the rest.
Experiments:
Experiment in all cases: NCI-60 one-dose screen, 48 h (100 = growth as untreated, 0 = no growth, -100 = all killed)
Conditions in all cases: 10 µM unless noted
HCT-15 colon = test system: HCT-15 colon
HT29 colon = test system: HT29 colon
SNB-75 CNS = test system: SNB-75 CNS
SNB-19 CNS = test system: SNB-19 CNS
U251 CNS = test system: U251 CNS
PC-3 prostate = test system: PC-3 prostate
SK-MEL-5 melanoma = test system: SK-MEL-5 melanoma
UACC-62 melanoma = test system: UACC-62 melanoma
LOX IMVI melanoma = test system: LOX IMVI melanoma
SK-MEL-28 melanoma = test system: SK-MEL-28 melanoma
SK-MEL-2 melanoma = test system: SK-MEL-2 melanoma
EKVX NSCLC = test system: EKVX NSCLC
SN12C renal = test system: SN12C renal
UO-31 renal = test system: UO-31 renal
TK-10 renal = test system: TK-10 renal
ACHN renal = test system: ACHN renal
CAKI-1 renal = test system: CAKI-1 renal
A498 renal = test system: A498 renal
CCRF-CEM leukemia = test system: CCRF-CEM leukemia
MOLT-4 leukemia = test system: MOLT-4 leukemia

Measured: growth

CNCCCNc1nc2ccccc2c2c(=O)c3cc(F)ccc3sc12
active: HCT-15 colon 3.52% | HT29 colon -39.7% | U251 CNS 2.96% | UACC-62 melanoma -1.88% | LOX IMVI melanoma -96.2% | CAKI-1 renal -60.9% | CCRF-CEM leukemia -3.67% | MOLT-4 leukemia -27.9%
inactive: SNB-75 CNS 59.5% | SNB-19 CNS 65% | PC-3 prostate 39.6% | SK-MEL-5 melanoma 73.7% | SK-MEL-28 melanoma 50.1% | SK-MEL-2 melanoma 91% | EKVX NSCLC 64.7% | SN12C renal 58.7% | UO-31 renal 20.8% | TK-10 renal 43.3% | ACHN renal 10.9% | A498 renal 28%

COc1cc(C(=O)/C=C/c2c(Cl)nc3sccn23)cc(OC)c1OC
inactive: HCT-15 colon 59.4% | HT29 colon 67.5% | SNB-75 CNS 70.9% | SNB-19 CNS 83% | U251 CNS 77.4% | PC-3 prostate 70.5% | SK-MEL-5 melanoma 86.4% | UACC-62 melanoma 78.7% | LOX IMVI melanoma 63.8% | SK-MEL-28 melanoma 93.6% | SK-MEL-2 melanoma 86.1% | EKVX NSCLC 90.7% | SN12C renal 66.3% | UO-31 renal 60.4% | TK-10 renal 106% | ACHN renal 86.4% | CAKI-1 renal 84.9% | A498 renal 88% | CCRF-CEM leukemia 48.7% | MOLT-4 leukemia 74%

Cn1cc(-c2cc3ncnc(Nc4ccc(CC(=O)Nc5cc(C(C)(C)C)nn5C)cc4)c3s2)cn1
inactive: HCT-15 colon 54.8% | HT29 colon 50% | SNB-75 CNS 56.3% | SNB-19 CNS 95.7% | U251 CNS 61.2% | PC-3 prostate 43.9% | SK-MEL-5 melanoma 49% | UACC-62 melanoma 33.5% | LOX IMVI melanoma 33.6% | SK-MEL-28 melanoma 77.2% | SK-MEL-2 melanoma 22.3% | EKVX NSCLC 84.6% | SN12C renal 26.4% | TK-10 renal 56.5% | ACHN renal 25.9% | CAKI-1 renal 19.3% | CCRF-CEM leukemia 13.7% | MOLT-4 leukemia 16.7%
active: A498 renal -7.97%

c1ccc(-c2nc3nonc3nc2-c2ccccc2)cc1
active: A498 renal -10.9%
inactive: HCT-15 colon 68.3% | HT29 colon 82.7% | SNB-75 CNS 65.4% | SNB-19 CNS 77.8% | U251 CNS 58.3% | PC-3 prostate 46.5% | SK-MEL-5 melanoma 63.8% | UACC-62 melanoma 58.7% | LOX IMVI melanoma 56% | SK-MEL-28 melanoma 90.3% | SK-MEL-2 melanoma 79% | EKVX NSCLC 67% | SN12C renal 68.7% | UO-31 renal 36.3% | TK-10 renal 81.4% | ACHN renal 53.9% | CAKI-1 renal 51% | CCRF-CEM leukemia 80.7% | MOLT-4 leukemia 70.9%

CCc1cccc2c3c(sc12)C(c1ccc(Cl)cc1)C(C#N)=C(N)O3 (stereo not drawn)
active: HT29 colon 6.86% | SNB-75 CNS -10.2% | PC-3 prostate 7.23% | CAKI-1 renal 3.05% | CCRF-CEM leukemia 5.24%
inactive: HCT-15 colon 13.8% | SNB-19 CNS 27.1% | U251 CNS 24.7% | SK-MEL-5 melanoma 29% | UACC-62 melanoma 22.1% | LOX IMVI melanoma 26.6% | SK-MEL-28 melanoma 63.4% | SK-MEL-2 melanoma 40.2% | EKVX NSCLC 48.2% | SN12C renal 38.3% | TK-10 renal 69% | ACHN renal 33.7% | A498 renal 10.8% | MOLT-4 leukemia 12.2%

BrCCCc1n(Cc2ccc3ccccc3c2)c2ccccc2[n+]1Cc1ccc2ccccc2c1
inactive: UO-31 renal 52.8%
active: HCT-15 colon -60.6% | HT29 colon -50.8% | SNB-75 CNS -71.5% | SNB-19 CNS -33.3% | U251 CNS -91.9% | PC-3 prostate -69.1% | SK-MEL-5 melanoma -95.3% | UACC-62 melanoma -76.2% | LOX IMVI melanoma -93.8% | SK-MEL-28 melanoma -75.8% | SK-MEL-2 melanoma -50.8% | EKVX NSCLC -10.7% | SN12C renal -92.8% | TK-10 renal -85.7% | ACHN renal 5.29% | CAKI-1 renal -90.7% | A498 renal -32.5% | CCRF-CEM leukemia -41.6% | MOLT-4 leukemia -35.9%

COc1cc(CNS(=O)(=O)c2ccc(C)cc2)ccc1OCc1cn(-c2ccccc2)nn1
inactive: HCT-15 colon 88.2% | HT29 colon 103% | SNB-75 CNS 91.9% | SNB-19 CNS 92.3% | U251 CNS 89.1% | PC-3 prostate 86.7% | SK-MEL-5 melanoma 80.1% | UACC-62 melanoma 75.2% | LOX IMVI melanoma 94.1% | SK-MEL-28 melanoma 101% | SK-MEL-2 melanoma 102% | EKVX NSCLC 87.6% | SN12C renal 93.3% | UO-31 renal 79.5% | TK-10 renal 104% | ACHN renal 95.1% | CAKI-1 renal 88.5% | A498 renal 59% | CCRF-CEM leukemia 88.9% | MOLT-4 leukemia 88.4%

[O-][n+]1c2ccccc2[n+]([O-])c2c3ccccc3[nH]c21
inactive: HCT-15 colon 78.7% | HT29 colon 77.3% | SNB-75 CNS 82.6% | SNB-19 CNS 85% | U251 CNS 53.2% | PC-3 prostate 66.4% | SK-MEL-5 melanoma 73.5% | UACC-62 melanoma 20.7% | LOX IMVI melanoma 98.3% | SK-MEL-28 melanoma 117% | SK-MEL-2 melanoma 61.9% | EKVX NSCLC 30.8% | SN12C renal 81.3% | UO-31 renal 70% | TK-10 renal 41% | ACHN renal 87.5% | CAKI-1 renal 48.1% | CCRF-CEM leukemia 82.3% | MOLT-4 leukemia 98.8%
active: A498 renal -38.5%

COc1ccc(C(=O)N=Nc2c(O)n(C)c3ccccc23)cc1
inactive: HCT-15 colon 91.6% | HT29 colon 103% | SNB-75 CNS 91.6% | SNB-19 CNS 87.3% | U251 CNS 98.5% | PC-3 prostate 90.9% | SK-MEL-5 melanoma 89.1% | UACC-62 melanoma 90.6% | LOX IMVI melanoma 81.8% | SK-MEL-28 melanoma 107% | SK-MEL-2 melanoma 114% | EKVX NSCLC 77% | SN12C renal 94.5% | UO-31 renal 69.3% | TK-10 renal 146% | ACHN renal 91.4% | CAKI-1 renal 82.3% | A498 renal 99.5% | CCRF-CEM leukemia 94.2% | MOLT-4 leukemia 99.9%

COc1ccc(-c2ncnc3c2ncn3CC#CCCl)cc1
inactive: HCT-15 colon 49.6% | HT29 colon 93.9% | SNB-75 CNS 93.5% | SNB-19 CNS 72.5% | U251 CNS 29.4% | PC-3 prostate 57.1% | SK-MEL-5 melanoma 62.5% | UACC-62 melanoma 51.2% | SK-MEL-28 melanoma 86.7% | SK-MEL-2 melanoma 53.4% | EKVX NSCLC 115% | SN12C renal 46.3% | TK-10 renal 69.8% | ACHN renal 52.8% | CAKI-1 renal 61.8% | A498 renal 55.7% | CCRF-CEM leukemia 19.1%
active: LOX IMVI melanoma -31.7% | UO-31 renal -86.7% | MOLT-4 leukemia 4.95%

Cc1ccc(-c2nc(N3CCN(C(=O)Nc4ccc(Cl)c(C(F)(F)F)c4)CC3)c3ccccc3n2)cc1
inactive: HCT-15 colon 70.3% | HT29 colon 75.2% | SNB-75 CNS 66.2% | SNB-19 CNS 86% | U251 CNS 79.6% | PC-3 prostate 49.6% | SK-MEL-5 melanoma 84.3% | UACC-62 melanoma 70% | LOX IMVI melanoma 65.4% | SK-MEL-28 melanoma 89.2% | SK-MEL-2 melanoma 96.5% | EKVX NSCLC 79.4% | SN12C renal 74.8% | UO-31 renal 53.6% | TK-10 renal 93.7% | ACHN renal 71.5% | CAKI-1 renal 53.6% | A498 renal 45.9% | CCRF-CEM leukemia 65.8% | MOLT-4 leukemia 49.2%

OC(c1ccccc1)C(NC(Cc1ccccc1)c1ccccc1)c1ccccc1 (stereo not drawn)
inactive: HCT-15 colon 89.2% | HT29 colon 71.3% | SNB-75 CNS 90.9% | SNB-19 CNS 87.6% | U251 CNS 86.4% | PC-3 prostate 80.5% | SK-MEL-5 melanoma 94.6% | UACC-62 melanoma 69.4% | LOX IMVI melanoma 89.2% | SK-MEL-28 melanoma 97.8% | SK-MEL-2 melanoma 93.1% | EKVX NSCLC 92% | SN12C renal 87.1% | UO-31 renal 72.2% | TK-10 renal 92.2% | ACHN renal 90.7% | CAKI-1 renal 77.4% | A498 renal 74.6% | CCRF-CEM leukemia 93.3% | MOLT-4 leukemia 71.2%

c1ccc2c(-c3nc(-c4c[nH]c5ccncc45)cs3)c[nH]c2c1
active: HCT-15 colon 6% | HT29 colon 2.05% | U251 CNS -14.9% | LOX IMVI melanoma -76% | SK-MEL-28 melanoma -89.8% | CCRF-CEM leukemia 2.54%
inactive: SNB-75 CNS 57.6% | SNB-19 CNS 86.5% | PC-3 prostate 46.7% | SK-MEL-5 melanoma 51.1% | UACC-62 melanoma 87.1% | SK-MEL-2 melanoma 97.8% | EKVX NSCLC 35% | SN12C renal 68.9% | UO-31 renal 44.4% | TK-10 renal 56.4% | ACHN renal 23.5% | CAKI-1 renal 17.1% | A498 renal 85.5% | MOLT-4 leukemia 30%

COc1c(C2CC(=O)Nc3c2c(C)nn3-c2nc3ccccc3[nH]2)cc2c(c1OC)OCO2 (stereo not drawn)
inactive: HCT-15 colon 37.2% | HT29 colon 20.5% | SNB-75 CNS 44.2% | SNB-19 CNS 49.6% | U251 CNS 31.5% | PC-3 prostate 48.4% | SK-MEL-5 melanoma 31.9% | UACC-62 melanoma 55.2% | LOX IMVI melanoma 46.7% | SK-MEL-28 melanoma 44.2% | SK-MEL-2 melanoma 29.6% | EKVX NSCLC 58% | SN12C renal 68.8% | UO-31 renal 45.4% | TK-10 renal 66.9% | ACHN renal 55.8% | CAKI-1 renal 71.6% | A498 renal 22.6% | CCRF-CEM leukemia 11.3%
active: MOLT-4 leukemia -12.7%

O=C(O)c1cn(C2CC2)c2cc(N3CCN(C(=O)Nc4nc(-c5ccccc5)cs4)CC3)c(F)cc2c1=O
inactive: HCT-15 colon 29.9% | SNB-19 CNS 21.6% | PC-3 prostate 11.3% | UACC-62 melanoma 15.2% | SK-MEL-28 melanoma 52.9% | EKVX NSCLC 37.5% | TK-10 renal 26.3% | ACHN renal 25.2% | CAKI-1 renal 63.6% | CCRF-CEM leukemia 23% | MOLT-4 leukemia 22.9%
active: HT29 colon 4.04% | SNB-75 CNS 9.5% | U251 CNS 9.17% | SK-MEL-5 melanoma 3.08% | LOX IMVI melanoma -81.8% | SK-MEL-2 melanoma -10.8% | SN12C renal 4.91% | UO-31 renal 5.5% | A498 renal -0.916%
